Laboratory results published in PubChem BioAssay (NCATS).
Records with an inconclusive call do not appear. Entries that show only a call come without a potency. The source made the active and inactive calls. Calls follow the shape of the dose curve; as a rule, active = well fitted curve in the direction sought with a large enough effect; inconclusive = small, poorly fitted or top-dose-only effect, or another doubt; inactive = no such curve, though single readings can be large; an effect the other way counts as inactive or inconclusive.

What was measured:
[1] = biological target: Glutaminase kidney isoform, mitochondrial (Homo sapiens) (UniProt O94925); assay: qHTS for Inhibitors of Glutaminase (GLS): LOPAC Validation (AID 624146); also: nearly all actives have a fitted effect of over 60% in size; also: potency is read from the fitted curve at half-maximal effect
Chain of Glutaminase kidney isoform, mitochondrial (Homo sapiens) (O94925 whole entry, looked up, canonical isoform): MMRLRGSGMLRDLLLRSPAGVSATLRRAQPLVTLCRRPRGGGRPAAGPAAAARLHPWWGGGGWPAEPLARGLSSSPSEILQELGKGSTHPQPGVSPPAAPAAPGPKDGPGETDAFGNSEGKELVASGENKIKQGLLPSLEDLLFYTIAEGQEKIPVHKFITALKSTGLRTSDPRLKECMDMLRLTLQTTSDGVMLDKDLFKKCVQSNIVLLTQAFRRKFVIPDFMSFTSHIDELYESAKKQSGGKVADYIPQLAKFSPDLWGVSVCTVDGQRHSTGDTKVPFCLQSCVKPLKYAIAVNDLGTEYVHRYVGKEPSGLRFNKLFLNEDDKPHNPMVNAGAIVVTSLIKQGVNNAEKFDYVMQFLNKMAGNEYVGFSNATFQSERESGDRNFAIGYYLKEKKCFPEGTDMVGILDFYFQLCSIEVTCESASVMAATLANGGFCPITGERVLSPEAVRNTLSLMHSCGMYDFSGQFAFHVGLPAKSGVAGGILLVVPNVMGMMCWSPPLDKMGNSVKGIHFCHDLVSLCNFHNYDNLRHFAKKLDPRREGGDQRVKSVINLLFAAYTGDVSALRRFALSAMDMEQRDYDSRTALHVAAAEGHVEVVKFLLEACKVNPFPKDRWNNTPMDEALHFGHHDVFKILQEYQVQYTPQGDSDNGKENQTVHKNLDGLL
Procedure, shortened: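 Assay buffer: 45 mM KH2PO4 pH 8.2, 0.02% Tween-20. hKGA acts on L-glutamine (1 mM solution added); product glutamate is reported by an oxidase/peroxidase Amplex Red coupling, with fluorescence taken at baseline and 30 min.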

[2] = qHTS of Trypanosoma Brucei Inhibitors: LOPAC Validation (AID 624147); also: potency is read from the fitted curve at half-maximal effect
Procedure, shortened: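 ADP (130 uM final) triggers the TbPYK reaction after compound addition; incubation is 45 min at room temperature. Kinase-Glo Plus is then added and luminescence imaged. Normalized data are fitted to concentration-effect curves.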

[3] = biological target: Glucagon-like peptide 1 receptor (Homo sapiens) (UniProt P43220); assay: qHTS of GLP-1 Receptor Agonists: LOPAC Validation (AID 624148);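 also: luminescence from a luciferase reporter switched on by cAMP; higher luminescence signal means agonism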
Chain of Glucagon-like peptide 1 receptor (Homo sapiens) (P43220 whole entry, looked up): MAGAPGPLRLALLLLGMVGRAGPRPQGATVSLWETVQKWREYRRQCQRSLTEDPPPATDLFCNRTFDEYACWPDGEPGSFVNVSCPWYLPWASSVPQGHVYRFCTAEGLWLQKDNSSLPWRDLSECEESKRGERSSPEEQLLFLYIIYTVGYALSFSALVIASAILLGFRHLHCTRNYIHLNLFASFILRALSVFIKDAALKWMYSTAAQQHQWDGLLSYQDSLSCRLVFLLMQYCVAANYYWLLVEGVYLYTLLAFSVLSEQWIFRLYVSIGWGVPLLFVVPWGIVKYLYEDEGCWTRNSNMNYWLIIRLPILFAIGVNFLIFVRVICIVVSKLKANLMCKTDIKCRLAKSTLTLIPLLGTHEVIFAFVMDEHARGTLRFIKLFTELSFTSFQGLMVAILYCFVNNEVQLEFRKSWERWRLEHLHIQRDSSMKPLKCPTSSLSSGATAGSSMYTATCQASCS
Procedure, shortened: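 Agonism scored as increased luciferase luminescence driven by cAMP in HEK293 clones carrying GLP-1R. Cells settled 12 hours, received compound for 4-6 hr at 37 deg C, 5% CO2, and were read after 12 min detection reagent at RT.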

[4] = qHTS of Nrf2 Activators: LOPAC Validation (AID 624149)
Procedure, shortened: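 AREc32_Fluc cells, 1000/well in OPTI-MEM with 5% FBS, grown overnight, then exposed to compounds for 24 hr at 37 deg C, 5% CO2. ARE-driven firefly luciferase read by Steady-Glo luminescence after 30 min at RT.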

[5] = Cytotoxicity counterscreen for NFkB agonists and antagonists (AID 624476)
[6] = qHTS Assay for Identification of Small Molecule Agonists for NFkB Signaling Pathway. (AID 624478)
Procedure, shortened: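 NFkB-bla ME-180 cells carry a beta-lactamase reporter. They received compound plus TNF alpha at 10 pM final (its EC50) for 5 h at 37 C. Reporter activity was read as 460/530 nm emission ratio after 2 h LiveBLAzer substrate loading.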

[7] = Cell Proliferation Assay against the TMD8 Cell Line (AID 651645); conditions: TMD8 DLBCL cell line proliferation/viability; at 46.1 µM (top of the series) unless noted;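 also: cells exposed to compound for 48 h before reading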
Procedure, shortened: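 Seed log-phase TMD8 cells in RPMI containing 5% FBS, add compounds at once, incubate 48 hours at 37C. Equilibrate to room temperature, add CellTiter-Glo, read luminescence after 15 minutes and express relative to DMSO and bortezomib controls.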

[8] = Cell Proliferation Assay against the TMD8 Cell Line (Caspase readout at 16 hrs) (AID 651712)
Procedure, shortened: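 Apoptotic response of TMD8 cells was judged from caspase 3/7 activation following a 16 hour compound incubation at 37 °C. Luminescent signal was converted to percent activity, with DMSO set as 0% and 9.2 uM final bortezomib as 100%.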

[9] = Cell Proliferation Assay against the TMD8 Cell Line (Caspase readout at 8 hrs) (AID 651713)
Procedure, shortened: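 TMD8 cells in RPMI plus 5% FBS were treated with compound for 8 h at 37C. Caspase 3/7 activation was read by Caspase-Glo luminescence. Percent activity was scaled from DMSO (0%) to 9.2 uM bortezomib final (100%).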

[10] = HTS Assay for Allosteric Antagonists of the Human D2 Dopamine Receptor: Hit Validation in HTRF (AID 624455);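 also: stable D1 dopamine receptor cell line scored for blocking the D1 response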
Procedure, shortened: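 Hit validation in cells stably expressing the D1 dopamine receptor, run in HTRF format. Compounds were tested for their ability to inhibit the D1-mediated response.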

Compound: C[C@@H](N)C1CCC(C(=O)Nc2ccncc2)CC1 (stereo partly specified)
- Potency [1]: inactive
- Potency [2]: inactive
- outcome [3]: inactive
- outcome [4]: inactive
- Potency [5]: inactive
- outcome [6]: inactive
- viability (% of control) [7]: 91.3%
- Potency [8]: inactive
- Potency [9]: inactive

Compound: O=C1NC(=O)C(c2ccccc2[N+](=O)[O-])=C1Nc1ccc(O)c(Cl)c1
- Potency [1]: 10 µM (active)
- Potency [2]: inactive
- outcome [3]: inactive
- outcome [4]: inactive

Compound: O=c1cc(N2CCOCC2)oc2c(-c3ccccc3)cccc12
- Potency [1]: inactive
- Potency [2]: inactive
- outcome [3]: inactive
- outcome [4]: inactive
- outcome [10]: inactive

Compound: Nc1nc(N)c(N=O)c(OCC2CCCCC2)n1
- Potency [1]: inactive
- Potency [2]: inactive
- outcome [3]: inactive
- outcome [4]: inactive
- outcome [10]: inactive

Compound: CC(=O)N1CCN(c2ccc(OC[C@H]3CO[C@](Cn4ccnc4)(c4ccc(Cl)cc4Cl)O3)cc2)CC1
- Potency [1]: inactive
- Potency [2]: inactive
- outcome [3]: inactive
- outcome [4]: inactive
- outcome [10]: inactive

Compound: Nc1ccn([C@@H]2O[C@H](CO)[C@@H](O)C2O)c(=O)n1 (stereo partly specified)
- Potency [1]: inactive
- Potency [2]: inactive
- outcome [3]: inactive
- outcome [4]: inactive
- outcome [10]: inactive

Compound: CC(=O)O[C@H]1C(=O)[C@@]2(C)C([C@H](OC(=O)c3ccccc3)[C@]3(O)C[C@H](OC(=O)[C@H](O)[C@@H](NC(=O)c4ccccc4)c4ccccc4)C(C)=C1C3(C)C)[C@]1(OC(C)=O)CO[C@@H]1C[C@@H]2O (stereo partly specified)
- Potency [1]: inactive
- Potency [2]: inactive
- outcome [3]: inactive
- outcome [4]: inactive
- outcome [10]: inactive

Compound: NCCCCNCCCN
- Potency [1]: inactive
- Potency [2]: inactive
- outcome [3]: inactive
- outcome [4]: inactive
- outcome [10]: inactive

Compound: COc1cc2c(cc1OC)C1CC(=O)C(CC(C)C)CN1CC2 (stereo unspecified)
- Potency [2]: inactive
- outcome [3]: inactive
- outcome [4]: inactive

Compound: C[C@H](Cc1ccc(O)c(O)c1)[C@@H](C)Cc1ccc(O)c(O)c1
- Potency [1]: 0.631 µM (active)
- Potency [2]: 12 µM (active)
- outcome [3]: inactive
- outcome [4]: inactive
- outcome [10]: inactive

Compound: Oc1ccc(-c2nc(-c3ccc(F)cc3)c(-c3ccncc3)[nH]2)cc1
- Potency [1]: inactive
- Potency [2]: inactive
- outcome [3]: inactive
- outcome [4]: inactive
- outcome [10]: inactive

Compound: OC(CN1CCN(c2cccc(Cl)c2)CC1)C(c1ccccc1)c1ccccc1 (stereo unspecified)
- Potency [1]: inactive
- Potency [2]: inactive
- outcome [3]: inactive
- outcome [4]: inactive
- outcome [10]: inactive

Compound: Nc1nc(OCc2ccccc2)c2[nH]cnc2n1
- Potency [1]: inactive
- Potency [2]: inactive
- outcome [3]: inactive
- outcome [4]: inactive
- outcome [10]: inactive

Compound: CN(C)CCCC1(c2ccc(F)cc2)OCc2cc(C#N)ccc21 (stereo unspecified)
- Potency [1]: inactive
- Potency [2]: inactive
- outcome [3]: inactive
- outcome [4]: inactive
- outcome [10]: inactive
